Bioassay records (PubChem)
USP8 inh: blocks human USP8 ubiquitin-rhodamine cleavage; P40818; purified USP8, Ub-rhodamine cleavage fluorescence, 30 min; inhibition, % at 20 µM; 47,000 tested, 4.2% active
USP28 block: inhibitors of human USP28 deubiquitinase. purified USP28, Ub-rhodamine cleavage fluorescence, 30 min. inhibition, % at 25 µM. 47,000 tested, 3% active. AID 1645857
OTUD3 block: inhibitors of human OTUD3 deubiquitinase; Q5T2D3; purified OTUD3, Ub-rhodamine fluorescence, 2 h; 47,000 tested, 0.7% active; inhibition, % at 25 µM
USP17 block: human USP17-like deubiquitinase inhibition; A8MUK1; inhibition, % at 50 µM; purified USP17, Ub-rhodamine cleavage fluorescence, 3 h; 47,000 tested, 6.5% active
USP30 inh: blocks human USP30 ubiquitin-rhodamine cleavage. Q70CQ3. purified USP30, Ub-rhodamine cleavage fluorescence. inhibition, % at 25 µM. 47,000 tested, 5.3% active
Target sequence (Q70CQ3 whole entry, looked up): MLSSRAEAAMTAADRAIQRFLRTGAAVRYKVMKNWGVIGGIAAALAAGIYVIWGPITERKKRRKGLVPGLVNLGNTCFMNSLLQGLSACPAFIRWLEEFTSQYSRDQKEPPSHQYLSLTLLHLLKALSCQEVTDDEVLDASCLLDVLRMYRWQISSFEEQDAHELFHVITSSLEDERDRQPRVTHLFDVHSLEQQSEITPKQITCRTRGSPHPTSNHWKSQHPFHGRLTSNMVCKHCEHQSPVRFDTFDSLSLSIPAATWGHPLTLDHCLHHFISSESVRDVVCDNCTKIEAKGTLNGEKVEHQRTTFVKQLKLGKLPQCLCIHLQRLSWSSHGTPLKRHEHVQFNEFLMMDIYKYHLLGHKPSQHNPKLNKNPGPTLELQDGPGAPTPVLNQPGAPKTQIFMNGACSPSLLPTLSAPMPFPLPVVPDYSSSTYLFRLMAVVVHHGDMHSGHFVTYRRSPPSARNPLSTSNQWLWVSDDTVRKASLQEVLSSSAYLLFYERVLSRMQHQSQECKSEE
Hits are given with their value; 0 = inactive; - = no result given. Most compounds without a hit are left out; they make up all but 13% or so of the library. No stated cut-off is given here; in the data, active means inhibition above about 30%; inactive means the rest.

SMILES | USP8 inh | USP28 block | OTUD3 block | USP17 block | USP30 inh
O=S(=O)(c1cccc(Cl)c1F)N1CCC2(CC1)CC2c1nc(-c2cccnc2)no1 (configuration not stated) | 0 | 0 | 0 | 0 | 0
Cn1nc(-c2nc(-c3ccc(F)cc3)no2)c2c1CCN(C(=O)C1CCC1)C2 | 0 | 0 | 0 | 0 | 0
Cc1ccnc(SCc2cc(=O)[nH]c(N3CCN(c4ccccc4)CC3)n2)n1 | 0 | 0 | 0 | - | 0
CC(C)Cn1cnc2c1c(=O)n(CC(=O)NCCc1ccc(F)cc1)c(=O)n2Cc1ccccc1 | 0 | 0 | 0 | 0 | 43
Cc1cc(C(=O)N2CCC(c3nc(-c4ccncc4)no3)C2)n[nH]1 (configuration not stated) | 0 | 0 | 0 | 0 | 0
Cc1nc2cc(S(=O)(=O)N3CCC(C(=O)N4CCc5ccccc54)CC3)ccc2n1C1CCCC1 | 0 | 0 | 0 | 0 | 0
CC(C)NC(=O)C1CCCN(S(=O)(=O)N(C)C2CCCCC2)C1 (configuration not stated) | 0 | - | 0 | 0 | -
O=C(Nc1cc(S(=O)(=O)N2CCOCC2)ccc1N1CCOCC1)c1cc2c(s1)CCCC2 | 0 | 0 | 0 | 0 | 30
O=C(Nc1noc2ccccc12)c1ccco1 | 47 | 0 | 0 | 0 | 0
Cc1sc(NC(=O)CN2CCCC2)nc1-c1ccc2c(c1)CCN2C(=O)c1cccc(F)c1 | 0 | 0 | 0 | 0 | 35
Cc1cc(Oc2ccc(F)cc2F)nc2ccccc12 | 0 | 31 | 0 | 0 | 0
CSc1ccccc1NC(=O)COC(=O)C(Cc1c[nH]c2ccccc12)NC(=O)c1ccccc1Cl (configuration not stated) | 0 | 0 | 0 | 0 | 30
O=C(Cn1c(-c2nc(-c3ccccc3)no2)cccc1=O)Nc1ccccc1 | 0 | 0 | 0 | 34.1 | 0
Cc1ccc(NC(=O)c2ccc3c(c2)ncn3CCN2CCCC2)cc1 | 0 | 0 | 0 | 0 | 0
CC1CC(=O)Nc2ccccc2N1S(=O)(=O)c1ccc(C#N)cc1 (configuration not stated) | 0 | 0 | 0 | 0 | 55
Cc1cc(=O)n(CC(=O)Nc2cccc(F)c2)c(N2CCCCC2)n1 | 0 | 0 | 0 | 0 | 0
CCOC(=O)N1CCN(S(=O)(=O)c2ccc(C(=O)Nc3ccc(OCC)cc3)cc2)CC1 | 0 | 0 | 0 | 0 | 0
COCCn1cnc2c(-c3ccccc3)cn(CC(=O)Nc3ccc4c(c3)OCO4)c2c1=O | 0 | 0 | 0 | 40 | 0
O=C(Nc1ccc(Br)cc1)c1cc(=O)[nH]c2ccccc12 | 0 | 0 | 0 | 0 | 35
O=C(CN(c1ccc(F)cc1)S(=O)(=O)c1ccccc1)N1CCC(Cc2ccccc2)CC1 | 0 | 0 | 0 | 0 | 0
COc1cccc(NC(=O)C2C3C=CC4(O3)C2C(=O)N(CCc2ccc(Cl)cc2)C4C(=O)NC2CCCCC2)c1 (configuration not stated) | 50 | 0 | 0 | 0 | 0
CCC1(CC)Oc2ccc(C(=O)CCN(C)C)cc2O1 | 32 | 0 | 0 | 0 | 35
CN(CCCN1C(=O)C2C(C(=O)Nc3cccc(Cl)c3)C3C=CC2(O3)C1C(=O)NC1CCCCC1)Cc1ccccc1 (configuration not stated) | 0 | 0 | 0 | 0 | 0
O=C(Nc1cccc(F)c1)c1ccc(=O)n(CCN2CCOCC2)c1 | 0 | 0 | 0 | 0 | 0
Cc1ccc(NCc2cc3c(-c4ccc(F)cc4)nn(-c4ccccc4)c3[nH]c2=O)cc1C | 77.2 | 0 | 0 | 0 | 0
SMILES | USP8 inh | USP28 block | OTUD3 block | USP17 block | USP30 inh
CCOc1ccc(-n2c(=O)c3sccc3n(CC(=O)Nc3cccc(C)c3)c2=O)cc1 | 0 | 0 | 0 | 0 | 0
O=C(c1ccncc1)N1C[C@@H]2OCC(=O)N(c3ccccc3)[C@@H]2C1 | 0 | 0 | 0 | 0 | 0
Cc1ccc(NC(=O)c2cc(-c3ccncc3)n[nH]2)c(Cl)c1 | 0 | 60 | 0 | 64 | 83
CCc1cc2cc3c(cc2nc1SCC(=O)Nc1cccc(C(C)=O)c1)OCO3 | 0 | 0 | 0 | 63 | 0
COc1ccc(CC(=O)Nc2c(C)nc3sccn3c2=O)cc1 | 0 | 0 | 0 | 0 | 0
CN1[C@@H](CCC(=O)NCc2cccnc2)CNC(=O)[C@@H]2[C@H]1CCN2Cc1ccc(C(F)(F)F)cc1 | 0 | 0 | 0 | 0 | 0
O=C(CN1CCN(Cc2ccc3c(c2)OCO3)CC1)Nc1ccc(Cl)cc1C(=O)c1ccccc1 | 0 | 0 | 0 | 0 | 0
O=C(NCc1ccc(F)cc1)c1ccc(N2CCCC2)nn1 | 0 | 0 | 0 | 33.4 | 0
COc1ccc(CNC(=O)CCc2c(C)c3c(C)nn(-c4ccccc4)c3n(C)c2=O)cc1 | 0 | 0 | 0 | 0 | 0
CN(C)c1ccc(NC(=O)CSc2nnc(-c3ccc(S(=O)(=O)N4CCOCC4)cc3)n2C)cc1 | 0 | 0 | 0 | 0 | 44.7
COc1cccc(-c2cnc([C@@H]3COCCN3C3CCNCC3)[nH]2)c1 | 0 | 0 | 0 | 0 | 0
Cn1c(NC(=O)C2CCCCC2)c(-c2ccc3c(c2)OCO3)c(=O)c2ccccc21 | 0 | 0 | 0 | 0 | 0
Cc1ccc(-c2nn(-c3ccccc3)c3[nH]c(=O)c(CNCc4ccccc4)cc23)cc1 | 55.8 | 0 | 0 | 0 | 0
O=C(Nc1ccccc1)C1CCN(S(=O)(=O)c2cccc3cnccc23)CC1 | 0 | 0 | 0 | 0 | 0
CN1CC2N(C(=O)NC3CCCC3)C3CCC2(CC3)OC1=O (configuration not stated) | 0 | 0 | 0 | - | 0
COc1cccc2c1OCC(=O)N(c1cccc(C#N)c1)C2 | 0 | 0 | 0 | 0 | 0
O=C(c1ccco1)N1CCCn2c1nc1ccccc12 | 0 | 0 | 0 | 0 | 0
COc1ccc(CN2C(=O)N[C@@H](CCC(=O)Nc3cccc(OC)c3)C2=O)cc1 | 0 | 0 | 0 | 45 | 0
O=C(CSc1ncnc2c1sc1nc(-c3ccccc3)c3c(c12)CCC3)Nc1ccc(Cl)cc1 | 0 | 0 | 0 | 0 | 0
O=C(CNC(=O)c1ccc2nc(-n3cccc3)sc2c1)NCc1ccco1 | 76 | 0 | 0 | 0 | 0
O=C(Nc1cnn(-c2ncncc2N2CCCCC2)c1)C1CC1 | 0 | 0 | 0 | 0 | 0
COCCN1C(=O)CO[C@H]2CN(c3nccc(C(F)(F)F)n3)C[C@H]21 | 0 | 0 | 0 | 0 | 0
COc1ccc2c(C)c(CC(=O)N[C@@H](Cc3c[nH]c4ccccc34)C(=O)O)c(=O)oc2c1OC | 0 | 0 | 0 | 0 | 0
COc1ccc(-c2c(C)c(C(=O)c3ccco3)n3ccc4cc(OC)c(OC)cc4c23)cc1OC | 67.8 | 0 | 0 | 0 | 0
O=C1Nc2ccccc2C12CCN(S(=O)(=O)c1cccc(F)c1)C2 (configuration not stated) | 0 | 0 | 0 | 0 | 0
COc1ccc(CSc2nc3ccccc3[nH]2)cc1OC | 0 | 0 | 0 | 0 | 0
CCC(C)c1ccc(NC(=O)CN(C=C2NC(=O)c3ccccc3N2)CC)cc1 (configuration not stated) | 0 | 0 | 0 | 0 | 0
O=C1N(Cc2ccc(F)cc2)c2ccccc2S(=O)(=O)N1Cc1ccc(F)cc1 | 0 | 0 | 0 | 0 | 0
COc1cccc(NC(=O)c2ccc(-c3csc(C)n3)cc2)c1 | 0 | 60 | 0 | 0 | 0
Cn1c(N)c(C(=O)Cn2nnc(-c3ccccc3Cl)n2)c(=O)n(C)c1=O | 0 | 0 | 0 | 0 | 0
